From the supplement of paper PMC6555819

How the values were obtained:
Test in all cases: PBM binding z-score (relative to random genomic background probes); higher = stronger binding; sequences stand for … in GC…GCGATTGACAGCGTAGAATGAAGG
[1] = test system: LXRa:RXRa (NR concentration 270 nM, RXRa partner concentration 90 nM)
Outline: (§1)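 Ligand-free nuclear receptor dimers were bound for 1 h to custom Agilent 4×180K protein-binding microarrays. Detection used antibodies against each partner (one per run). Binding z-scores rest on regression-normalized fluorescence, with random background probes as the reference.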

[2] = test system: LXRa homodimer (NR concentration 270 nM)
Outline: as §1

[3] = test system: LXRb homodimer (NR concentration 270 nM)
Outline: as §1

[4] = test system: PPARa:RXRa (NR concentration 270 nM, RXRa partner concentration 90 nM)
Outline: as §1

[5] = test system: PPARg:RXRa (NR concentration 180 nM, RXRa partner concentration 90 nM)
Outline: as §1

[6] = test system: PPARg:RXRa 270nM:90nM, anti-RXR (NR concentration 270 nM, RXRa partner concentration 90 nM)
Outline: as §1

[7] = test system: PPARg:RXRa 30nM:10nM, anti-RXR (NR concentration 30 nM, RXRa partner concentration 10 nM)
Outline: as §1

[8] = test system: PPARg:RXRa 90nM:30nM, anti-RXR (NR concentration 90 nM, RXRa partner concentration 30 nM)
Outline: as §1

[9] = test system: PPARg:RXRa DBDmut IVT, anti-RXR (DBD mutation: RXRa K156A/R161A, NR concentration 270 nM, RXRa partner concentration 90 nM)
Outline: as §1

[10] = test system: PPARg:RXRa IVT, anti-PPARg (NR concentration 270 nM, RXRa partner concentration 90 nM)
Outline: as §1

[11] = test system: PPARg DBDmut:RXRa IVT, anti-PPARg (DBD mutation: PPARg1 K132A/R137A, NR concentration 270 nM, RXRa partner concentration 90 nM)
Outline: as §1

[12] = test system: PPARg DBDmut IVT, anti-PPARg (DBD mutation: PPARg1 K132A/R137A, NR concentration 270 nM)
Outline: as §1

[13] = test system: PPARg homodimer (NR concentration 180 nM)
Outline: as §1

[14] = test system: PXR:RXRa (NR concentration 270 nM, RXRa partner concentration 90 nM)
Outline: as §1

[15] = test system: PXR homodimer (NR concentration 270 nM)
Outline: as §1

[16] = test system: RARa:RXR (NR concentration 270 nM, RXRa partner concentration 90 nM)
Outline: as §1

[17] = test system: RARa homodimer (NR concentration 270 nM)
Outline: as §1

[18] = test system: RARb:RXRa (NR concentration 270 nM, RXRa partner concentration 90 nM)
Outline: as §1

[19] = test system: RARb homodimer (NR concentration 270 nM)
Outline: as §1

[20] = test system: FXR:RXRa (NR concentration 270 nM, RXRa partner concentration 90 nM)
Outline: as §1

Sequence	PBM binding z-score [1]	PBM binding z-score [2]	PBM binding z-score [3]	PBM binding z-score [4]	PBM binding z-score [5]	PBM binding z-score [6]	PBM binding z-score [7]	PBM binding z-score [8]	PBM binding z-score [9]	PBM binding z-score [10]	PBM binding z-score [11]	PBM binding z-score [12]	PBM binding z-score [13]	PBM binding z-score [14]	PBM binding z-score [15]	PBM binding z-score [16]	PBM binding z-score [17]	PBM binding z-score [18]	PBM binding z-score [19]	PBM binding z-score [20]
AGAATGAGGTCACCAAAGATCAGGGAAACGCTTG	6.5	1.08	0.991	6.33	8.68	8.01	5.4	7.63	7.14	7.35	1.62	0.808	3.69	5.47	1.12	5.82	1.69	5.43	4.08	–
CAAACTAGGTCACCGAAAGGTCAAAGTCCGCATG	–	7.45	2.39	–	–	8.22	6.51	8.62	8.72	9.24	8.36	7.3	9.63	–	3.23	–	4.75	–	5.37	7.31
TCTAGTGGGTCAAAGGTCACACACTCGAAATGCG	–	3.93	1.59	–	–	11.1	12.2	12.6	7.68	8.52	2.65	1.71	4.18	–	1.74	–	2.97	–	5.22	7.63
TGTCAATGTTCAAAGGTAACGTAAGTATCCACAC	–	-0.216	0.283	–	2.34	3.47	1.61	3.32	-0.214	1.8	1.27	0.82	0.516	–	-0.115	0.48	-0.4	1.09	0.732	0.202
CGTCCAAGGTCAATGCTAGATCAGTGAAAGCATT	–	0.407	0.497	–	3.65	4.19	1.52	2.91	3.16	3.17	-0.125	0.742	2.99	3.36	0.745	3.86	1.18	4.94	3.73	6.47
CCGAGTAGGTTACGAGGGGTCATTCAGTGCGAAT	–	6.16	–	–	4.13	4.4	1.73	3.54	4.41	4.3	–	–	4.32	–	10.4	6.71	1.29	3.35	3.68	4.94
GTTACAGGGTCAAGGCCAGAGTACGCGTATTGAT	–	0.317	0.463	–	5.4	5.66	2.09	4.49	3.09	4.35	0.698	0.735	2.94	3.92	0.672	4.89	0.693	4.52	4.1	6.43
TGTCAAAGTTCAAAGGTTACGTAAGTATCCACAC	–	5.25	2.03	–	–	8.17	5.91	8.13	0.119	5.16	1.58	1.43	3.27	–	4.04	–	1.12	–	4.75	7.49
ATCGAAAGGTCGTGAGGTAAGTATACAGAAAGGC	–	0.488	0.774	–	4.03	4.37	1.57	3.06	0.266	2.1	1.96	0.952	2.1	3.42	0.535	4.43	1.16	3.99	2.76	5.54
CGAACTAGGTCGAGGACAGTGAATCTCCGCACGC	-0.0944	-0.716	-0.651	1.75	2.03	1.98	0.0747	1.23	5.71	5	0.082	-0.0951	-0.11	-0.012	-0.207	0.419	-0.18	1.64	1.18	–
AATACAAGGTCATCGTAGGCCAGAGTACGCACAG	–	6.1	3.33	–	6.55	5.94	2.73	5.04	3.93	4.7	0.979	1.37	2.81	4.87	2.13	4.63	1.33	5.15	4.19	7.64
TATTCAGGGTCAAAGGCCAGAGTACGAATGTCGA	–	5.36	5.04	–	8.53	7.7	6.15	7.42	2.47	5.28	4.08	6.08	3.43	4.67	0.543	6.17	1.17	4.83	3.61	7.57
CCTAGTGGGCCAAGGTCATTGATCAGTCAAAGCA	2.91	0.693	-0.381	3.87	4.1	4.29	1.64	3.71	3.98	4.38	-0.821	-0.95	2.36	3.66	1.8	3.56	0.113	3.36	3.28	–
TATAAAGGGTCAAAGGCCAGAGTACGAATGTCGA	6.68	2.98	3.14	6.43	8.34	7.5	6.09	7.52	2.57	4.93	2.86	2.33	3.29	4.36	0.699	5.99	1.64	5.27	4.32	–
TTACCAAGGTGAACGGTCGTTGATGCACGCCTTG	0.744	-0.159	-0.974	2.04	1.77	2.8	1.17	2.35	2.31	3.55	1.13	0.904	0.997	-0.0425	-0.818	0.693	-0.752	2.03	1.31	–
CGAACTAGGTCATTGACAGGACAGTGGATAGTAA	2.74	0.471	0.232	4.75	7.3	6.07	3.68	5.3	8.44	7.98	2.72	1.77	1.39	1.52	0.501	2.02	-0.303	3.53	2.83	–
CCGAGAAGGTTACGAGGGGGCATTCAGTGCGAAT	–	1.76	–	–	1.9	2.99	0.996	1.72	1.32	2.5	–	–	2.11	5.85	5.71	4.07	0.612	3.24	2.66	4.03
CCTTACGGGTAACGAGGTTATAGCACGACGAGCG	0.424	-0.553	-0.211	1.62	1.49	1.14	0.156	0.641	1.07	1.82	-0.344	-1.05	0.604	0.822	0.153	1.3	0.476	0.589	0.484	–
CCTACTGGGTCACGAAAGGTCATTGATTCAGTGA	–	6.45	0.81	–	9.12	7.71	5.23	6.95	7.12	8.65	1.64	2.22	4.41	–	2.09	–	2.35	–	5.9	6.45
CGTCCAAGGTCGAAGGTCAGTGAAGAGATGACGG	3.14	0.000668	-0.645	4.7	5.43	5.79	3.26	5.18	0.518	2.36	-0.273	-0.43	1.19	3.61	0.105	5.45	0.117	3.98	3.62	–
TGAATGAGGTTAAATATCAGGGAACGTGGCGTCG	2.5	-0.0698	0.686	3.72	2.51	3.17	1.45	2.46	2.43	2.35	0.916	0.956	0.766	1.35	0.413	1.91	0.347	2.17	0.735	–
CCTACTGGGTCAAAGGTCATTGATTCCAATGCTC	–	5.27	1.18	–	–	11.2	12.3	13	7.6	8.67	3.67	3.47	7.2	–	3.3	–	2.65	–	5.06	7.5
TCTAGTCGGTCAAAGGTCACACACTCGAAATGCG	–	5.28	2.21	–	–	10.2	11.1	11.4	5.17	6.92	1.34	1.59	5.59	6.26	1.5	–	2.61	5.34	5.22	6.97
AGCGAAAGGTCGAGGTGAGTATAGAGAAAGGGAA	3.18	-0.189	-0.246	4.51	3.81	4.31	1.4	3.37	0.228	2.26	0.0948	0.386	1.75	2.52	0.259	3.19	0.743	4.03	2.64	–
CAGCATAGGTCAGGGCCAGTATAGGAGGAACGTT	2.57	-0.16	-0.316	3.86	2.08	1.98	0.464	0.958	0.577	1.1	-0.177	-0.223	1.42	1.36	0.189	2.17	0.463	3.89	3.19	–
CAAACTAGGTCAAAAGGTCAAAGTCCGCTTCCCG	–	6.17	2.63	–	10.2	8.73	7.62	9.1	8.5	8.17	1.83	1.09	7.65	6.71	2.96	–	5.47	–	6.38	7.44
TCTCGGAGGACACTAAAGGTCAGAGCTCGACATC	5.15	5.33	0.134	3.42	1.47	2.94	2.78	2.97	1.65	1.59	-0.114	-0.191	2.43	3.8	0.66	4.14	0.456	3.84	4.7	–
TCTGCTAGGTCAACGATGGTCAGTTAATCTGCTA	2.65	-0.279	0.325	3.04	2.14	2.8	1.79	2.47	4.02	4.08	0.247	0.848	1.07	1.88	-0.482	2.17	-0.966	4.04	3.26	–
AAAACAGGGTCATCGTAGGCCAGAGTACGCACAG	6.26	0.569	1.32	6.26	7.65	6.86	4.1	5.89	4.38	5.24	4.19	2.83	6.6	5.51	0.625	5.95	0.959	4.44	3.68	–
CCTCGGAGGACAGAAGGTCAAAGCTGTCCGCTTT	4.02	1.82	-0.421	3.67	0.66	2.18	-0.0409	1.41	0.187	0.662	-1.42	-2.33	2.07	3.39	0.288	–	0.206	3.74	4.26	–
